# GPR151 ag: human GPR151 activation. Q8TDV0. PathHunter beta-arrestin GPR151 cells, luminescence. activation, % at 11.2 µM. hit rate 1% among 650,000. AID 1508602; in the data active = activation above about 4.9%
# TEAD-YAP inh: TEAD-YAP interaction inhibition | HEK-TIYL cells, TEAD-Gal4/YAP UAS-luciferase luminescence | inhibition, % at 9.12 µM | hit rate 1.4% among 640,000; in the data active = inhibition above about 32%
# FBW7 activator: activators of human E3 ligase FBW7. Q969H0. AlphaScreen FBW7–phospho-cyclin E peptide binding, activator screen. normalized activity (activation), % at 26.1 µM. hit rate 0.13% among 650,000. AID 1259310; in the data active = normalized activity above about 1.9%;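 note: purified mutant Fbw7 with reduced substrate affinity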
# MITF primary: human MITF inhibition, primary screen | O75030 | AlphaScreen MITF homodimerization, bead proximity signal | inhibition, % at 2.6 µM | hit rate 0.91% among 650,000 | AID 1259374; in the data active = inhibition above about 50%
# Numbers stand for hits; 0 = inactive. The list is not random: actives were taken first. Their share in the collection is about 3.4%.
SMILES,GPR151 ag,TEAD-YAP inh,FBW7 activator,MITF primary
CC(C)Cc1cc(CN2CCc3ccc(NC(=O)C4CCCO4)cc3C2)[nH]n1 (stereo not given),0,0,0,0
N/C(=N\N=C/c1ccc(O)cc1O)c1ccccn1,0,84,0,0
COc1ccccc1-n1c(C)cc(/C=C2/C(=N)N3C=C(C)SC3=NC2=O)c1C,0,0,0,0
CCN(CC)C(=O)C1CCCN(c2nc(NCCN3CCOCC3)c3ncn(C(C)C)c3n2)C1 (stereo not given),0,0,0,0
O=C(CN1CCCCCC1)N/N=C/c1ccc(F)c(Br)c1,0,0,0,0
O=C(Nc1ccc(Cl)c(C(=O)O)c1)c1ccccc1,0,0,0,0
O=C(NCc1ccncc1)c1ccc(OC2CCN(Cc3cc4ccccc4o3)CC2)cc1,0,45,0,0
COC(=O)c1cccc2c1NC(c1ccc(C(=O)O)cc1)C1CC=CC21 (stereo not given),0,0,0,68.5
CC(=O)Nc1nc(-c2ccc(C)cc2C)cs1,0,0,0,0
O=C(NCCc1ccccc1)c1ccc(OC2CCN(C(=O)C3=CCCC3)CC2)cc1,0,65,0,0
Cc1cc(OCC(=O)Nc2ccc3oc(-c4ccccc4Br)nc3c2)cc(C)c1Cl,0,0,2.0,0
O=C(CSc1ccccc1C(=O)NCCCN1CCCC1=O)Nc1ccc(F)cc1,0,0,0,0
CC(C)CNc1nccn2c(-c3cccc4cccnc34)cnc12,0,41.7,0,0
N#CCCNc1cc(-c2ccc(F)cc2)nc(-c2cccnc2)n1,0,0,0,0
O=C(NCc1ccco1)C1CC12CCN(Cc1nc(-c3ccccc3)cs1)CC2 (stereo not given),0,56,0,0
O=C(/C=C/Nc1cccc(Cl)c1Cl)c1ccco1,0,53,0,0
COc1ccc(/C=C2\SC(=S)N(CCC(=O)OCCN3CCOCC3)C2=O)cc1,0,54,0,0
COc1cc(Nc2nc(Nc3ccc(-n4ccnc4)cc3)nc3c2ncn3-c2ccccc2)cc(OC)c1OC,0,34,0,0
COc1ccc(CN2CCN(Cc3ccc(CO)o3)CC2CCO)c(F)c1 (stereo not given),0,0,0,0
O=C(Cc1ccccn1)N1CCc2c([nH]c3ccccc23)C1c1ccccn1 (stereo not given),0,0,0,0
OCCN1CCN(Cc2cccc(Oc3ccc(Cl)cc3)c2)CC1,0,0,0,0
COc1cc(/C=C2\SC(=Nc3ccc(F)cc3)NC2=O)cc(OC)c1OC,0,0,0,0
c1cc(-n2cnc3c(Nc4ccc5c(c4)OCO5)nc(NCc4ccc5c(c4)OCO5)nc32)cs1,0,0,0,0
COc1ccc(C2C=C(c3ccc(Cl)cc3)Nc3ncnn32)cc1OC (stereo not given),0,0,0,0
C=CCn1c(=O)c2c(nc3n(-c4ccccc4C)c(C)cn23)n(C)c1=O,0,0,2.1,0
SMILES,GPR151 ag,TEAD-YAP inh,FBW7 activator,MITF primary
COc1ccccc1CN1CCN(C(=O)c2cccs2)CC1,0,0,0,0
CC(C)(C)c1ccc(CSc2nc3ccc(N4CCOCC4)cc3c(=O)n2Cc2ccccc2)cc1,0,0,0,0
Cc1cc(Nc2nc3ccccc3[nH]c2=O)n(-c2ccc([N+](=O)[O-])cc2)n1,0,59,0,0
COc1cccc(CN2CCN(C(=O)c3c(OC)cccc3OC)CC2)c1,0,0,0,0
Cc1cc2nc(-c3cccc(N)c3C)oc2cc1C,0,89,0,0
Cc1ccc(C)n1-c1ccc(C(=O)NCC(=O)O)cc1,0,0,0,66
COCCOC(=O)c1[nH]c2c(c1C)C(=O)CC(c1cccs1)C2 (stereo not given),0,49,0,0
CCOC(=O)C1=C(C)N=c2s/c(=C\c3ccc(OCc4ccccc4)c(OC)c3)c(=O)n2C1c1ccc(N(C)C)cc1 (stereo not given),0,0,0,0
COc1ccc(NC(=O)c2ccc(C(C)=O)cc2)cc1,0,0,0,0
Cc1ccc(-c2cccc3cnc(Nc4ccc(C(=O)N5CCN(C)CC5)cc4)nc23)cn1,0,55,0,0
COCCOC(=O)c1[nH]c2c(c1C)C(=O)CC(c1ccc(F)cc1)C2 (stereo not given),0,35,0,0
Oc1cc2c(cc1O)C1c3ccc(O)c(O)c3OCC1(O)C2 (stereo not given),0,0,0,116
N/C(=N\S(=O)(=O)c1ccc(Cl)cc1)c1ccccc1,0,0,0,0
O=C(NC1CC1)c1ccc(-c2nc(NCCO)c3ncn(-c4ccccc4)c3n2)cc1,0,68,0,0
C#CCOc1cc(Br)c(/C=C2/NC(=O)NC2=O)cc1OCC,0,32.5,0,0
COc1ccc(-c2csc(CN3CCN(C(=O)c4ccc(F)c(F)c4)CC3)n2)cc1,0,50,0,0
CC(C)n1cnc2c(NCc3nc4ccccc4[nH]3)nc(Nc3cccc(N(C)C)c3)nc21,0,43,0,0
